# Experimental data taken from the supplement of paper PMC4466140.
# Columns and labels:
# Assay in all cases: SPOT peptide array binding signal intensity (averaged, normalized) (arbitrary units (background-subtracted, floor 0; scale differs between SH3 domains)); higher = stronger binding of the SH3 domain to the peptide
# AgAbp1 = target: AgAbp1
# How it was run: (§1)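 Spot intensities were captured after detection with anti-GST antibody, an HRP-linked anti-mouse secondary and luminol, and quantified with Genespotter. The probes were GST-fused SH3 domains from four yeast species, produced in E. coli BL21(DE3), purified on glutathione Sepharose and incubated at 10 μg/ml overnight at 4°C on cellulose-bound synthetic 15-mer peptides with cysteines replaced by serines. Binding signal is the normalized, background-subtracted spot intensity averaged over replicates, and its arbitrary units differ between domains.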
# AgBbc1 = target: AgBbc1
# How it was run: as §1
# AgBem1-D1 = target: AgBem1-D1
# How it was run: as §1
# AgBzz1-D1 = target: AgBzz1-D1
# How it was run: as §1
# AgBzz1-D2 = target: AgBzz1-D2
# How it was run: as §1
# AgCyk3 = target: AgCyk3
# How it was run: as §1
# AgFus1 = target: AgFus1
# How it was run: as §1
# AgHof1 = target: AgHof1
# How it was run: as §1
# AgHse1 = target: AgHse1
# How it was run: as §1
# AgLsb1 = target: AgLsb1
# How it was run: as §1
# AgLsb4 = target: AgLsb4
# How it was run: as §1
# AgMyo5 = target: AgMyo5
# How it was run: as §1
# AgNbp2 = target: AgNbp2
# How it was run: as §1
# AgRvs167 = target: AgRvs167
# How it was run: as §1
# AgSho1 = target: AgSho1
# How it was run: as §1
# AgSla1-D1-D2 = target: AgSla1-D1-D2
# How it was run: as §1
# AgSla1-D3 = target: AgSla1-D3
# How it was run: as §1
# CaAbp1-D1 = target: CaAbp1-D1
# How it was run: as §1
# CaAbp1-D2 = target: CaAbp1-D2
# How it was run: as §1
# CaBbc1 = target: CaBbc1
# How it was run: as §1
# CaBem1-D1 = target: CaBem1-D1
# How it was run: as §1
# CaBzz1-D1 = target: CaBzz1-D1
# How it was run: as §1
# CaBzz1-D2 = target: CaBzz1-D2
# How it was run: as §1
# CaCyk3 = target: CaCyk3
# How it was run: as §1
# CaFus1 = target: CaFus1
# How it was run: as §1
# CaHof1 = target: CaHof1
# How it was run: as §1
# CaHse1 = target: CaHse1
# How it was run: as §1
# CaLsb1 = target: CaLsb1
# How it was run: as §1
# CaLsb4 = target: CaLsb4
# How it was run: as §1
# CaMyo5 = target: CaMyo5
# How it was run: as §1
# CaNbp2 = target: CaNbp2
# How it was run: as §1
# CaRvs167 = target: CaRvs167
# How it was run: as §1
# CaRvs167-3 = target: CaRvs167-3
# How it was run: as §1
# CaSho1 = target: CaSho1
# How it was run: as §1
# CaSla1-D1-D2 = target: CaSla1-D1-D2
# How it was run: as §1
# CaSla1-D3 = target: CaSla1-D3
# How it was run: as §1
# ScAbp1 = target: ScAbp1
# How it was run: as §1
# ScBbc1 = target: ScBbc1
# How it was run: as §1
# ScBem1-D1 = target: ScBem1-D1
# How it was run: as §1
# ScBzz1-D1 = target: ScBzz1-D1
# How it was run: as §1
# ScBzz1-D2 = target: ScBzz1-D2
# How it was run: as §1
# ScCyk3 = target: ScCyk3
# How it was run: as §1
# ScFus1 = target: ScFus1
# How it was run: as §1
# ScHof1 = target: ScHof1
# How it was run: as §1
# ScHse1 = target: ScHse1
# How it was run: as §1
# ScLsb1 = target: ScLsb1
# How it was run: as §1
# ScLsb2 = target: ScLsb2
# How it was run: as §1
# ScLsb3 = target: ScLsb3
# How it was run: as §1
# ScLsb4 = target: ScLsb4
# How it was run: as §1
# ScMyo3 = target: ScMyo3
# How it was run: as §1
# ScMyo5 = target: ScMyo5
# How it was run: as §1
# ScNbp2 = target: ScNbp2
# How it was run: as §1
# ScPex13 = target: ScPex13
# How it was run: as §1
# ScRvs167 = target: ScRvs167
# How it was run: as §1
# ScSho1 = target: ScSho1
# How it was run: as §1
# ScSla1-D1-D2 = target: ScSla1-D1-D2
# How it was run: as §1
# ScSla1-D3 = target: ScSla1-D3
# How it was run: as §1
# SpAbp1-D1 = target: SpAbp1-D1
# How it was run: as §1
# SpBbc1 = target: SpBbc1
# How it was run: as §1
# SpBzz1-D1 = target: SpBzz1-D1
# How it was run: as §1
# SpBzz1-D2 = target: SpBzz1-D2
# How it was run: as §1
# SpCyk3 = target: SpCyk3
# How it was run: as §1
# SpHof1 = target: SpHof1
# How it was run: as §1
# SpHof1-2 = target: SpHof1-2
# How it was run: as §1
# SpHof1-3 = target: SpHof1-3
# How it was run: as §1
# SpHse1 = target: SpHse1
# How it was run: as §1
# SpLsb1 = target: SpLsb1
# How it was run: as §1
# SpLsb4 = target: SpLsb4
# How it was run: as §1
# SpMyo1 = target: SpMyo1
# How it was run: as §1
# SpNbp2 = target: SpNbp2
# How it was run: as §1
# SpPex13 = target: SpPex13
# How it was run: as §1
# SpRvs167 = target: SpRvs167
# How it was run: as §1
# SpSla1-D1-D2 = target: SpSla1-D1-D2
# How it was run: as §1
# SpSla1-D3 = target: SpSla1-D3
# How it was run: as §1
binder,measurement,setting,value
NFFRKKLGIPRKLKR,SPOT peptide array binding signal intensity,AgAbp1,227
same,SPOT peptide array binding signal intensity,AgBbc1,12
same,SPOT peptide array binding signal intensity,AgBem1-D1,94
same,SPOT peptide array binding signal intensity,AgBzz1-D1,20
same,SPOT peptide array binding signal intensity,AgBzz1-D2,45
same,SPOT peptide array binding signal intensity,AgCyk3,1.5
same,SPOT peptide array binding signal intensity,AgFus1,142
same,SPOT peptide array binding signal intensity,AgHof1,13.2
same,SPOT peptide array binding signal intensity,AgHse1,1980
same,SPOT peptide array binding signal intensity,AgLsb1,3.5
same,SPOT peptide array binding signal intensity,AgLsb4,99
same,SPOT peptide array binding signal intensity,AgMyo5,2
same,SPOT peptide array binding signal intensity,AgNbp2,44
same,SPOT peptide array binding signal intensity,AgRvs167,5.33
same,SPOT peptide array binding signal intensity,AgSho1,73
same,SPOT peptide array binding signal intensity,AgSla1-D1-D2,368
same,SPOT peptide array binding signal intensity,AgSla1-D3,1.5
same,SPOT peptide array binding signal intensity,CaAbp1-D1,1000
same,SPOT peptide array binding signal intensity,CaAbp1-D2,1180
same,SPOT peptide array binding signal intensity,CaBbc1,31.5
same,SPOT peptide array binding signal intensity,CaBem1-D1,4
same,SPOT peptide array binding signal intensity,CaBzz1-D1,47.5
same,SPOT peptide array binding signal intensity,CaBzz1-D2,26
same,SPOT peptide array binding signal intensity,CaCyk3,≤ 0
same,SPOT peptide array binding signal intensity,CaFus1,729
same,SPOT peptide array binding signal intensity,CaHof1,0.5
same,SPOT peptide array binding signal intensity,CaHse1,37.2
same,SPOT peptide array binding signal intensity,CaLsb1,1
same,SPOT peptide array binding signal intensity,CaLsb4,≤ 0
same,SPOT peptide array binding signal intensity,CaMyo5,0.75
same,SPOT peptide array binding signal intensity,CaNbp2,189
same,SPOT peptide array binding signal intensity,CaRvs167,8.83
same,SPOT peptide array binding signal intensity,CaRvs167-3,47
same,SPOT peptide array binding signal intensity,CaSho1,447
same,SPOT peptide array binding signal intensity,CaSla1-D1-D2,11
same,SPOT peptide array binding signal intensity,CaSla1-D3,2.5
same,SPOT peptide array binding signal intensity,ScAbp1,146
same,SPOT peptide array binding signal intensity,ScBbc1,4.5
same,SPOT peptide array binding signal intensity,ScBem1-D1,14
same,SPOT peptide array binding signal intensity,ScBzz1-D1,9
same,SPOT peptide array binding signal intensity,ScBzz1-D2,13.5
same,SPOT peptide array binding signal intensity,ScCyk3,53
same,SPOT peptide array binding signal intensity,ScFus1,314
same,SPOT peptide array binding signal intensity,ScHof1,1.25
same,SPOT peptide array binding signal intensity,ScHse1,1910
same,SPOT peptide array binding signal intensity,ScLsb1,13.5
same,SPOT peptide array binding signal intensity,ScLsb2,8
same,SPOT peptide array binding signal intensity,ScLsb3,103
same,SPOT peptide array binding signal intensity,ScLsb4,3
same,SPOT peptide array binding signal intensity,ScMyo3,≤ 0
same,SPOT peptide array binding signal intensity,ScMyo5,0.5
same,SPOT peptide array binding signal intensity,ScNbp2,68
same,SPOT peptide array binding signal intensity,ScPex13,0.5
same,SPOT peptide array binding signal intensity,ScRvs167,2.33
same,SPOT peptide array binding signal intensity,ScSho1,473
same,SPOT peptide array binding signal intensity,ScSla1-D1-D2,38.5
same,SPOT peptide array binding signal intensity,ScSla1-D3,6.25
same,SPOT peptide array binding signal intensity,SpAbp1-D1,462
same,SPOT peptide array binding signal intensity,SpBbc1,3
same,SPOT peptide array binding signal intensity,SpBzz1-D1,50
same,SPOT peptide array binding signal intensity,SpBzz1-D2,≤ 0
same,SPOT peptide array binding signal intensity,SpCyk3,≤ 0
same,SPOT peptide array binding signal intensity,SpHof1,87
same,SPOT peptide array binding signal intensity,SpHof1-2,1.25
same,SPOT peptide array binding signal intensity,SpHof1-3,998
same,SPOT peptide array binding signal intensity,SpHse1,1560
same,SPOT peptide array binding signal intensity,SpLsb1,25.5
same,SPOT peptide array binding signal intensity,SpLsb4,19
same,SPOT peptide array binding signal intensity,SpMyo1,0.5
same,SPOT peptide array binding signal intensity,SpNbp2,63.5
same,SPOT peptide array binding signal intensity,SpPex13,5
same,SPOT peptide array binding signal intensity,SpRvs167,3.67
same,SPOT peptide array binding signal intensity,SpSla1-D1-D2,≤ 0
same,SPOT peptide array binding signal intensity,SpSla1-D3,17.5
